Assay results as given in the supplement of paper PMC10849652.
Targets with a hit are over-represented here; the source holds about 8,800 in all. About 0.5% of all pairs of compound and target were hits. Values without a mark were called inactive.

Columns and labels:
Assay in all cases: log2 fold change, soluble protein after heating vs DMSO (PISA); higher = thermal stabilisation; K562 lysate, 10 uM; active = over 0.2 and 3.5 SD of the protein, either way, in both replicates (recomputed)
[1] = compound: Cc1cn(-c2cc(NC(=O)c3ccc(C)c(Nc4nccc(-c5cccnc5)n4)c3)cc(C(F)(F)F)c2)cn1 [nilotinib]
How it was run: (§1)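 Soluble protein was defined as the supernatant remaining after 21,000xg for 90 min, following pooling of heated aliquots and adjustment to 0.5% NP-40 at 4°C. Before that, crude K562 extract at 1 mg/mL protein in PBS pH 7.4 with 1 mM MgCl2 was treated with 10 μM compound for 30 min and heated for 3 min across 48°C-58°C. Quantification used TMTpro 16plex LC-MS/MS with channel sums equalised, and values are log-two fold changes in thermal stability relative to solvent controls from duplicates.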

[2] = compound: Cc1nc(Nc2n[nH]c3c2CN(C(=O)N[C@H](CN(C)C)c2ccccc2)C3(C)C)c2sccc2n1
How it was run: as §1

[3] = compound: Cc1nc(Nc2ncc(C(=O)Nc3c(C)cccc3Cl)s2)cc(N2CCN(CCO)CC2)n1 [dasatinib]
How it was run: as §1

[4] = compound: Cc1ncc(-c2ccnc(Nc3ccc(S(C)(=O)=O)cc3)n2)n1C(C)C
How it was run: as §1

[5] = compound: Cn1cc(-c2ccc3c(c2)CCN3C(=O)Cc2cccc(C(F)(F)F)c2)c2c(N)ncnc21
How it was run: as §1

[6] = compound: Cn1cc(CNCC2CCN(c3ncc(C(=O)NO)cn3)CC2)c2ccccc21 [quisinostat]
How it was run: as §1

[7] = compound: Cn1cncc1[C@@](N)(c1ccc(Cl)cc1)c1ccc2c(c1)c(-c1cccc(Cl)c1)cc(=O)n2C [tipifarnib]
How it was run: as §1

[8] = compound: NC(=O)Nc1cc(-c2cccc(F)c2)sc1C(=O)N[C@H]1CCCNC1
How it was run: as §1

[9] = compound: NC(=O)c1cnc(N[C@@H]2CCCC[C@@H]2N)nc1Nc1cccc(-n2nccn2)c1
How it was run: as §1

[10] = compound: NC1(c2ccc(-c3nc4ccn5c(=O)[nH]nc5c4cc3-c3ccccc3)cc2)CCC1
How it was run: as §1

[11] = compound: NCC(=O)Nc1ccc(-n2nc(C(F)(F)F)cc2-c2ccc3c(ccc4ccccc43)c2)cc1
How it was run: as §1

[12] = compound: O=C(CCCCCCC(=O)Nc1ccccc1)NO [vorinostat]
How it was run: as §1

[13] = compound: O=C(O)c1ccc2c(c1)nc(Nc1cccc(Cl)c1)c1ccncc12 [silmitasertib]
How it was run: as §1

[14] = compound: O=C1NC(=O)C(c2cnc3ccccn23)=C1c1cn2c3c(cc(F)cc13)CN(C(=O)N1CCCCC1)CC2
How it was run: as §1

[15] = compound: c1cn2cc(-c3ccc4cn[nH]c4c3)nc(Nc3ccc(N4CCOCC4)cc3)c2n1 [entospletinib]
How it was run: as §1

Chain of UniProt P04844 (P04844 whole entry, looked up): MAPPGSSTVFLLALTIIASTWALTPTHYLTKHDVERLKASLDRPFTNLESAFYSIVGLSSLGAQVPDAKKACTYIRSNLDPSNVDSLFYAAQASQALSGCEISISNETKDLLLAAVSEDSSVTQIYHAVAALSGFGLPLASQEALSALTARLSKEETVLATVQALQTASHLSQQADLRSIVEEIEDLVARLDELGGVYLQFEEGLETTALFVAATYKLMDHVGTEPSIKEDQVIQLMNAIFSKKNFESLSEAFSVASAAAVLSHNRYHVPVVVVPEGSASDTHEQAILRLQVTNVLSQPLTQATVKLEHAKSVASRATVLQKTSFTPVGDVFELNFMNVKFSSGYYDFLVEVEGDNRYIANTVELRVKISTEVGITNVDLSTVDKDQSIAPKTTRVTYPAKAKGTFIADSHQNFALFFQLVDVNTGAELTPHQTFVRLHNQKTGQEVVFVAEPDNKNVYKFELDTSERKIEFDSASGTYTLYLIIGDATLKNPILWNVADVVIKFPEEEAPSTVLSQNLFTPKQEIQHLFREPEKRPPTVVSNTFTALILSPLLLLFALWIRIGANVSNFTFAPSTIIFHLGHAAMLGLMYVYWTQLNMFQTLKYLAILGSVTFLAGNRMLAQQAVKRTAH
Chain of UniProt Q9BXT8 (Q9BXT8 whole entry, looked up): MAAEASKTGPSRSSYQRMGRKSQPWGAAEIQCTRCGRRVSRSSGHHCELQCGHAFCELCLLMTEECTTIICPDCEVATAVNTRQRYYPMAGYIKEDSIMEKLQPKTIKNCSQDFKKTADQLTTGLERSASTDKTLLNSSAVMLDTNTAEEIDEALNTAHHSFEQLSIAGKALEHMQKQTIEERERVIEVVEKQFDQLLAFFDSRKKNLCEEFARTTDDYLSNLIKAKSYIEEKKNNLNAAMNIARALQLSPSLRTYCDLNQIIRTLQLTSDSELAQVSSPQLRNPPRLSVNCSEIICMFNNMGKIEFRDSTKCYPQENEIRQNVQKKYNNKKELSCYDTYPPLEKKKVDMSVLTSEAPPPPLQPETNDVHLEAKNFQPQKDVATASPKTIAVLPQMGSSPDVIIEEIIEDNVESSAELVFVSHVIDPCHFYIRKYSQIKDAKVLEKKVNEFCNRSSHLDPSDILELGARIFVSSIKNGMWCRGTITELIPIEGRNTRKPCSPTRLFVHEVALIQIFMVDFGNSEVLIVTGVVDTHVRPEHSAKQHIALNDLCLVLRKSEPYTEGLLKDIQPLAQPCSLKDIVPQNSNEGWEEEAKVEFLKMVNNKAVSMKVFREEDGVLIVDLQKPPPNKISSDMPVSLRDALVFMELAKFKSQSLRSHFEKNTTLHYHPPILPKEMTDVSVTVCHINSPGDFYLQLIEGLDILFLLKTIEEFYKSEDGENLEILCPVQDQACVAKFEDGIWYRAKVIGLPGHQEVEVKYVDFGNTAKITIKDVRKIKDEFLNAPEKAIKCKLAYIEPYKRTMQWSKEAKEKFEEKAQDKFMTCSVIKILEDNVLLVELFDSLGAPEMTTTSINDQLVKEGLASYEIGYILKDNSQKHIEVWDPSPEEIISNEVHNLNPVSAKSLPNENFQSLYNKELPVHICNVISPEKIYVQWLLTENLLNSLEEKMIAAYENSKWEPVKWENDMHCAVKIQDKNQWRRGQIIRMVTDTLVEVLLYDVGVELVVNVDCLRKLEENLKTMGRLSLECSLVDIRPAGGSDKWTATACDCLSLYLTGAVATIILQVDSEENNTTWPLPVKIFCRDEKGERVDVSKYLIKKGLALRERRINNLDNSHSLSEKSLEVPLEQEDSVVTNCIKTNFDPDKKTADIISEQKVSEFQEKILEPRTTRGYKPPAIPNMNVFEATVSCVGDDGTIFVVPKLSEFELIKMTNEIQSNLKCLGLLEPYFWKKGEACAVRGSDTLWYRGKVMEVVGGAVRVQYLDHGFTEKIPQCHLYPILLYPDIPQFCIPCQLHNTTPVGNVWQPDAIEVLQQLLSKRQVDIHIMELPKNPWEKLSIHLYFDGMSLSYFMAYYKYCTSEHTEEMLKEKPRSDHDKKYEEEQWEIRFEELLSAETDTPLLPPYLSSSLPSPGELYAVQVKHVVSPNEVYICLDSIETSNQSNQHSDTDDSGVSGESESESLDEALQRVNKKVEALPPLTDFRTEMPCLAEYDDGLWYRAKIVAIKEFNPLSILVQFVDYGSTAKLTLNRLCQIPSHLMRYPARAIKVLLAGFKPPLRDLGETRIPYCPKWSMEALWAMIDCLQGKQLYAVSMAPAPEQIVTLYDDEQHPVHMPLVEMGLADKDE
Chain of UniProt O60518 (O60518 whole entry, looked up): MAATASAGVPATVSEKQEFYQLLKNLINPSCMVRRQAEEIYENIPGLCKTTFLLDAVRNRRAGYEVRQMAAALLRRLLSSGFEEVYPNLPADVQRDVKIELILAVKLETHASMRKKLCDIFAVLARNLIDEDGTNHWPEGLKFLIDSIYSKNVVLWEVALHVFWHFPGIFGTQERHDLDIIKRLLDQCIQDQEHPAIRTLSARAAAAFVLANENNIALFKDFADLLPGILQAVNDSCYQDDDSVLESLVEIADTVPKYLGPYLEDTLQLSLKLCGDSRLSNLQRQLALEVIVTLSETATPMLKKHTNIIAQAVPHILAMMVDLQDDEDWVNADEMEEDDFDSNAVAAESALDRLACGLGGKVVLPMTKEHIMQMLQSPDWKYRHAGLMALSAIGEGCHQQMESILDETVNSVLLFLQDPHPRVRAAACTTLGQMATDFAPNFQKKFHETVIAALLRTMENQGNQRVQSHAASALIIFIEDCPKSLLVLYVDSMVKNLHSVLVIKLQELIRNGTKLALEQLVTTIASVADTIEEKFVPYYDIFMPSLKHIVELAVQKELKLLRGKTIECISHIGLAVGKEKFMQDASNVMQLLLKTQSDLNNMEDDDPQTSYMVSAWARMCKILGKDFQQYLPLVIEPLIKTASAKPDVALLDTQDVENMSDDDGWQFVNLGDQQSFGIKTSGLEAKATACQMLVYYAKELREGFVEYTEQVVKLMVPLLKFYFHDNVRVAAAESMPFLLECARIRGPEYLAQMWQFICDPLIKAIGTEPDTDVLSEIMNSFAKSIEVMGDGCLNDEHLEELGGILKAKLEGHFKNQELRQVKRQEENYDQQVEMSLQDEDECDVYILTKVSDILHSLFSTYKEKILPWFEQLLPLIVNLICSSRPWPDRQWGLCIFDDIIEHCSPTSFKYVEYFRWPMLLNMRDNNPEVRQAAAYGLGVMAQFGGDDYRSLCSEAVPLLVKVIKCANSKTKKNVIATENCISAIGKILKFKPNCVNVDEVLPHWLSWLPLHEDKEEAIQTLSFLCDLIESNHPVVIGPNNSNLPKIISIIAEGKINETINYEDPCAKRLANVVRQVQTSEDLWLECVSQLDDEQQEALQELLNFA
Chain of UniProt Q96JX3 (Q96JX3 whole entry, looked up): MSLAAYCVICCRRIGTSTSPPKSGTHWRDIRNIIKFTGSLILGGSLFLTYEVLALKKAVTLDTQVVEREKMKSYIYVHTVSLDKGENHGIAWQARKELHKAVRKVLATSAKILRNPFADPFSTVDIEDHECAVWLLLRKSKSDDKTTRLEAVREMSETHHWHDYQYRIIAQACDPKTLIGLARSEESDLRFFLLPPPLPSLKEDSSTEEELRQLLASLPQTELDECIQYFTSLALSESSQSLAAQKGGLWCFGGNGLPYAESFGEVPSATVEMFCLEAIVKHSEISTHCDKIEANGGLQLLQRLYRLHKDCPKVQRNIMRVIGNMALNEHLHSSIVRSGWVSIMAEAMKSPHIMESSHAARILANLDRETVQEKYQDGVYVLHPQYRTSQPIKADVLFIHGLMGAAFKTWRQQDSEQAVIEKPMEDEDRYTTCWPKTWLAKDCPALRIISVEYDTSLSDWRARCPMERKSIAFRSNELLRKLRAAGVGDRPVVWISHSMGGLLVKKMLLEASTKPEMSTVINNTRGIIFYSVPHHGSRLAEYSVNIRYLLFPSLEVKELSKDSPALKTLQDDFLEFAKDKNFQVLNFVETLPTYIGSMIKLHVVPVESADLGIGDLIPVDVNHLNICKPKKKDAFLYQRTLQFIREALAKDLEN
Chain of UniProt Q86U06 (Q86U06 whole entry, looked up): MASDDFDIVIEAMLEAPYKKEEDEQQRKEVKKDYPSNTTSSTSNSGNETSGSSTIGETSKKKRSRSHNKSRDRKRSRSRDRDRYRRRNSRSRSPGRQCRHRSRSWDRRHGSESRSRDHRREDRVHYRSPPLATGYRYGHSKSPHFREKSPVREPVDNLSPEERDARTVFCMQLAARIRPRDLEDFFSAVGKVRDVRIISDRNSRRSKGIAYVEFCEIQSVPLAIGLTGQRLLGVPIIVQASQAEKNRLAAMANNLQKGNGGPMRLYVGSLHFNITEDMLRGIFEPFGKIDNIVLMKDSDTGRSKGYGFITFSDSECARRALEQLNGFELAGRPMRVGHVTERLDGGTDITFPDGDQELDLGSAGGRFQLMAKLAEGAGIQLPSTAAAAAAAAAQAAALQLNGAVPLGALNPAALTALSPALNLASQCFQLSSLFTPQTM
Chain of UniProt Q9NVW2 (Q9NVW2 whole entry, looked up): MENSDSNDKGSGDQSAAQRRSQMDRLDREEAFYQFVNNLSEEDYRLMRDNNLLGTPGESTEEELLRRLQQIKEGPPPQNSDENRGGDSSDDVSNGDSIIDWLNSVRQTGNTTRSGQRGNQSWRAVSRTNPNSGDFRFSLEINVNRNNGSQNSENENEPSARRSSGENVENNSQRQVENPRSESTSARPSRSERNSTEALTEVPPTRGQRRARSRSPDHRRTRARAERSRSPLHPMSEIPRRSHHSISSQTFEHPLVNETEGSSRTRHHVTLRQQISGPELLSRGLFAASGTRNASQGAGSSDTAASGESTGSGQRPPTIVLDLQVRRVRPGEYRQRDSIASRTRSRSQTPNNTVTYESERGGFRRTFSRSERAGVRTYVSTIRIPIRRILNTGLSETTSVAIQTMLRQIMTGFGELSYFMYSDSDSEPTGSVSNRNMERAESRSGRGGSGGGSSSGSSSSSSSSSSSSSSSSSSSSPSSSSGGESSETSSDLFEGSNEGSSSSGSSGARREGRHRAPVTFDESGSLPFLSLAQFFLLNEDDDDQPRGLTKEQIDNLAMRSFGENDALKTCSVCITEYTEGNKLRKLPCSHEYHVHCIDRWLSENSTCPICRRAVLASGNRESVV

| Target | log2 fold change [1] | log2 fold change [2] | log2 fold change [3] | log2 fold change [4] | log2 fold change [5] | log2 fold change [6] | log2 fold change [7] | log2 fold change [8] | log2 fold change [9] | log2 fold change [10] | log2 fold change [11] | log2 fold change [12] | log2 fold change [13] | log2 fold change [14] | log2 fold change [15] |
| --- | --- | --- | --- | --- | --- | --- | --- | --- | --- | --- | --- | --- | --- | --- | --- |
| RMC1 (UniProt Q96DM3) | 0.027 | 0.005 | 0.008 | -0.002 | 0.003 | -0.02 | -0.057 | 0.035 | -0.007 | 0.036 | 0.008 | -0.391 (active) | 0.017 | -0.013 | 0.037 |
| RCC1 isoform 2 (UniProt P18754) | 0.024 | -0.024 | -0.071 | 0.021 | 0.034 | 0.001 | -0.011 | 0.027 | -0.02 | -0.043 | 0.009 | -0.381 (active) | 0.034 | 0.051 | -0.014 |
| RANBP6 (UniProt O60518) | 0.039 | -0.036 | -0.002 | -0.071 | 0.049 | -0.063 | -0.072 | 0.055 | 0.062 | -0.06 | 0.013 | -0.345 (active) | 0.054 | 0.041 | 0.011 |
| SERPINI1 (UniProt Q99574) | -0.04 | -0.013 | 0.038 | -0.034 | -0.013 | 0.035 | 0.036 | 0.003 | 0.009 | -0.015 | -0.04 | 0.124 | -0.021 | -0.003 | -0.016 |
| RPN2 (UniProt P04844) | -0.011 | 0.005 | -0.008 | -0.013 | -0.006 | 0.049 | -0.015 | -0.001 | 0.011 | -0.003 | -0.007 | 0.118 | 0.008 | -0.04 | -0.009 |
| RAC2 (UniProt P15153) | -0.025 | -0.076 | -0.068 | 0.015 | -0.093 | 0.021 | 0 | 0.001 | 0.04 | 0.017 | -0.073 | -0.25 (active) | 0.024 | 0.102 | 0.024 |
| REL isoform 2 (UniProt Q04864) | 0.009 | -0.032 | -0.015 | -0.041 | 0.056 | -0.005 | 0.014 | 0.005 | -0.009 | -0.017 | -0.052 | -0.351 (active) | 0.07 | -0.004 | 0.019 |
| SEC62 (UniProt Q99442) | 0.013 | -0.032 | 0.01 | -0.038 | -0.011 | 0.083 | -0.055 | -0.045 | -0.007 | -0.01 | 0.036 | 0.133 | 0.015 | 0.007 | -0.019 |
| RAP1B (UniProt F5GZG1) | 0.012 | -0.066 | 0.05 | -0.253 | 0.047 | -0.011 | -0.058 | 0.087 | -0.019 | -0.029 | -0.051 | -0.054 | -0.004 | -0.099 | -0.026 |
| RELN (UniProt P78509) | -0.086 | -0.039 | -0.005 | -0.047 | 0.002 | -0.005 | -0.032 | 0.042 | -0.101 | 0.013 | 0.016 | 0.088 | -0.049 | 0.006 | -0.037 |
| SEC61G (UniProt P60059) | -0.007 | -0.061 | 0 | 0.089 | -0.033 | -0.045 | 0.134 | -0.01 | 0.023 | 0.053 | -0.047 | 0.005 | 0.013 | 0.232 | -0.034 |
| RBM23 isoform 2 (UniProt Q86U06) | 0.172 | 0.021 | -0.004 | -0.065 | -0.061 | -0.047 | -0.168 | -0.024 | -0.056 | 0.021 | 0.121 | -0.334 | -0.019 | -0.113 | 0.037 |
| RALGAPB isoform 3 (UniProt Q86X10) |  |  | 0.052 |  | -0.034 |  |  |  |  |  |  |  |  |  | -0.045 |
| RNF2 (UniProt Q99496) | 0.026 | -0.047 | -0.07 | 0.027 | -0.025 | 0.154 | -0.124 | -0.015 |  | -0.05 | -0.015 | -0.037 | 0.021 | 0.008 | -0.033 |
| SAP30 (UniProt O75446) | 0.104 | -0.464 (active) | -0.063 | -0.124 | 0.012 | -0.111 | -0.026 | 0.037 | -0.035 |  | 0.001 |  |  | -0.024 | -0.022 |
| RLIM (UniProt Q9NVW2) |  |  |  |  |  | -0.748 (active) |  | 0.233 |  |  |  |  |  | 0.289 |  |
| SELENOK (UniProt Q9Y6D0) | -0.009 | -0.032 | 0.082 | 0.064 | -0.032 |  | -0.077 |  | 0.001 |  | -0.192 |  |  |  |  |
| RFNG (UniProt Q9Y644) | 0.184 | 0.054 |  | -0.078 |  |  | -0.048 |  |  |  |  |  |  |  |  |
| ROCK1 (UniProt Q13464) | -0.013 | -0.001 | -0.004 | 0.006 | 0.011 | -0.01 | 0.001 |  | 0.009 | 0.013 | 0 | -0.211 (active) |  | -0.017 | -0.016 |
| RNF24 isoform 2 (UniProt Q9Y225) | 0.105 | -0.028 |  | 0.123 |  | -0.139 | 0.034 | -0.075 |  | 0.051 |  | 0.918 (active) | -0.117 | 0.016 |  |
| SERAC1 (UniProt Q96JX3) | 0.085 | -0.133 | -0.152 | -0.029 | 0.052 |  | 0.033 |  |  | -0.023 |  | 0.236 | 0.155 |  | -0.001 |
| SCNM1 (UniProt Q9BWG6) | -0.078 | -0.045 | 0.122 | -0.091 | 0.015 | -0.061 | 0.045 | 0.06 | -0.104 | -0.106 |  | -0.13 | -0.102 | -0.082 | 0.092 |
| RNF17 (UniProt Q9BXT8) |  |  | -0.055 |  | 0.061 | 0.142 |  | 0.054 | 0.046 | 0.043 |  | -0.016 | -0.021 | -0.106 | 0.107 |
